Test results from PubChem BioAssay AID1508600 (Functional Genomics Laboratory (NCATS/FGL), 2020).
In all, about 53,000 sequences went through this assay and about 3,700 (7%) were called active. The full list was thinned out, with actives kept by preference. A number with no mark means an inactive call.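 How the source made its calls: active means gene knockdowns whose robust z-score for IL-1 alpha signal is at least 2 or at most -2, so actives lie on both sides; inactive means the rest.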

assay: Components of the Cytosolic LPS Sensing Pathway: Gene Identification via Genome-wide siRNA Screen; details: RAW264.7 macrophages, IL-1a HTRF, actives lie on both sides, screened at 100 nM (by protocol), cells primed 5 h with Pam3CSK4 first;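 further: robust z of the log signal after scaling to non-targeting control siRNA wells of the plate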
Outline: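 Knockdown: 100 nM siRNA, 48h, RAW264.7. Stimulation: Pam3CSK4 5 h, then LipidA via TransIT-TKO 24 h. Output: supernatant IL-1a HTRF, negative-control-normalized, log robust z-score; viability by CellTiter-Glo.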

Sequence | z-score
CCACUACAAUGUAGCGACGTT against C1qtnf9 | -2.24 (active)
CCGUGACAGUCAUGUUGAUTT against Amt | 0.235
GCUGGUUAGACCCUUCCAATT against Hnf4g | 3.56 (active)
GGUUCACUCCUGAUACCACTT against Ddo | 1.29
GGAAUUUGAAGCUGUCACUTT against Spata2 | -0.433
GGAUAGCAGCUGAGUUUUATT against Asb5 | 2.57 (active)
GGAAGGUGAUGAAGGAUCGTT against Fam118a | 0.0491
GGCGAAUGUGUGAAGAGGCTT against H2-Q5 | -1.97
GGAAGAAUCCUCCAUGGAGTT against Mrpl24 | 1.35
GCACGUGGAUCCUAACAAGTT against Exd1 | -1.84
GGCAGAUGUAUGAAAUCUUTT against Fancc | -0.196
CCCUUCUCUGAGACAACACTT against Tcirg1 | 1.42
GGAUGAGGUGAUUAAAGAATT against Cd9 | 2.38 (active)
GGAGAAGGAGCUGGAAACGTT against Cttn | 0.645
CGUGAUCGUGCGUUCCAACTT against Chrnb4 | 3.11 (active)
GGCACAAAGCAAGAUUACCTT against Cebpz | 0.422
GGACAUUGAGUCAAAAAUCTT against Slc19a2 | -0.966
GGAUCUGGUGACAAACGUATT against Cabyr | 2.04 (active)
GCCAACAAAGUGAUCGAAGTT against Fkbp10 | 0.175
GGUCAAUGCUACUAAUGAATT against Ankrd61 | 0.661
GGUAACAAAUGCUGUUUUATT against Cul1 | 0.459
GGGAGCAGAUUGAAACAGUTT against Eri2 | -0.546

Sequence | z-score
CGGUUCUUCCAUCAAAUGGTT against Prodh | 1.07
GGGAGGACAGUCAUUGGUUTT against Phldb1 | -1.84
CCAUCUUGGAGAUCCUGAUTT against Kat5 | -2.46 (active)
GGUCUGAAGAAGAUUCUGGTT against Unc45a | 0.33
GGAAAAUGUAAACAAGUACTT against Xpo5 | -0.595
GCAUCAGAGAAGUGCGAGCTT against Pafah2 | -0.0121
GCAAUUGAGAUCUAUACAGTT against Napa | -0.0109
GCAUCAACACCUGUUCUAUTT against Olfr376 | 1.02
CGACUAGAGUUGUGUGAUATT against Uqcrh | 0.834
GCUAGUUUAAGAGACUUUGTT against Nfatc2ip | 0.234
GGCCCAAGAUUUCAAUUAGTT against 9130230L23Rik | -0.0833
GGAGAAGGAUUAUACCAGUTT against Rfesd | 2.2 (active)
CCAUAAUAGAGGCAAUUACTT against Wscd1 | 0.302
GCUAGGAGCUAGGAAUCCGTT against Pdzd3 | -0.682
GCCGAGUCUCAGCUUGUAATT against Dnajc3 | 0.258
CCACCAUCGGUUGUUAGUUTT against Actg1 | 1.81
GCUAAUUCCCUGGCCUCAATT against Tro | -0.627
GGCAUCCAUGUGCUCUUUCTT against Tex13a | -2.49 (active)
GCAAAGGAUCGCUUGAAAATT against Mrpl40 | -1.15
GCUAUCAAAGCUAAUACAUTT against Mrps9 | 3.41 (active)
GUCCUCUUCUGGUUCUCAGTT against Vmn1r52 | 0.246
CCAUUGACACCUUAAAUAUTT against Cnot3 | 0.131

Sequence | z-score
GCGAUCACAGACAUCAUUGTT against Rabgef1 | -0.423
GGCAAAGAAGGAGAAAGUATT against Cd209c | -2.06 (active)
GGCAUGAGUGCAUUUGCUATT against Ifi203 | -0.673
CCAGAUACCCAUAAUAUCUTT against Mbnl1 | -0.604
GCAUUGUGAGACUAACGUGTT against Dusp7 | 1.08
GGACAAAUUUGCAUAGAUUTT against Rab10os | 2.93 (active)
GGCAGCAAGGAAACUAUUATT against Kpna3 | 1.39
GGCAGAAAAGAUAGCAUCUTT against Cops4 | 0.413
CCUUCUCUGCCUCGAUGAUTT against Cox14 | -1.23
UUCUACUGGGCUUAACCAGTT against Olfr1032 | 1.86
CGCAGCAGUUGUGGUCAAUTT against Nnat | -1.23
GGAACUCCAACAGGACUUUTT against Slc26a9 | -0.565
CGACAAUGCCAUCGAUUCGTT against Sdc3 | 0.0399
CCCGACUGAAUGCUCGGAUTT against Rnf220 | 0.386
CCUUGAGAAAGCUCCAGUUTT against Cldn9 | 0.0773
GGAAGAUCUCAGUGAGCAUTT against Gpcpd1 | 0.69
GGAUAGCAAAUUCAUCACATT against Ptprg | -0.214
GGAAUAAUCCCAGAAUCAGTT against Stard6 | 0.0758
GGAACAAUGCUCAAUUUUUTT against Rfc1 | 1.63
CCAUUCGAGAUGAGAAGAATT against Gcc1 | -0.287
GCGAUCAGUACUGAAGGAATT against Siglecf | -1.27
CCGAAAUAAGGCUAGCUCATT against Rfx6 | -0.282

Sequence | z-score
GGACAAAGAAACUCAUAGGTT against A530021J07Rik | 0.737
GGAAUCAUAUCAGAAACUATT against Pde4b | -0.475
GGUUUUUCUAAGAGAACGGTT against Rnft1 | -0.558
GGCUUCUACCUUCGAGACUTT against Carns1 | -2.3 (active)
GAAAAGUGCACCAUCAGCCTT against Ly6g5b | -2.27 (active)
GGAAAAGCAUUUUCAACGUTT against Lhfpl2 | -1.41
GGCAGGACGAACAUGGCUATT against Hspb1 | 1.2
GGCCGUUUUUUGGCAUCGUTT against Acss1 | -1.71
CCGAGUAAGUUUAACUAAGTT against Lrrc39 | -0.501
GGAGAAGUAAAACUCGAAGTT against Rwdd2a | 0.276
GGGAAGAACUGUGAUUAUUTT against Hspd1 | 0.625
GCUUUCGGUGGAUUCCUUATT against Rars2 | -0.714
GCCCUCACAGCCAGAAUUGTT against Pram1 | -2.15 (active)
GCAACUGAAUUCCAGUUUUTT against Ugt1a2 | -0.0905
CCCACGCUUAGCAAUAUCATT against Get3 | -1.49
CCAUUGAAUCAGUUGAAGUTT against Slc5a7 | 1.21
CGCAGUGAGGAGUAUGAAGTT against Nin | 3.53 (active)
CCCAAGAGUGUUUGAGAACTT against Zbtb43 | 0.213
GCCAUACAUAAACUACAAUTT against Gulo | -0.175
GGAAAUUUCAGUCGAACAGTT against Arhgap31 | 0.333
GGGUGAGAUGAAAUGCAUCTT against Efemp2 | 0.264
GCUCGAUUGACCUCAUUCATT against Rhbdf2 | -2.45 (active)

Sequence | z-score
CCACAAGUUCCACACUCCATT against Olfr1163 | 0.42
GGCGAUUUACAAGCUGAAGTT against Guca1b | 0.566
CCAUGAGACAAGAUUUAGATT against Olfr818 | -0.751
CCAGAAACACUAGUAAAGGTT against Dppa3 | -0.0972
GGGCAAAGGAAAUGGAAUCTT against Eif5 | 2.33 (active)
GGCAUCUGAGCUGAGGAUUTT against Gem | -0.295
GGUACGAGAACAACUGACUTT against Acot3 | 0.269
GGAAGACGAAGAGUUUGGATT against Aqp5 | 2.37 (active)
GCUAUCCAGAUUGGUGUUATT against Tatdn1 | 1.7
GUGGGAAUUCUGAAAAAUATT against Vmn1r231 | 0.301
GGGCUUCACUUCCUUAGGATT against Cog3 | 0.0276
CGAUGCUAGAGAUUAAUCATT against Rdh10 | -0.0597
GGAGAUUAUCACAACUAUUTT against Sash3 | 0.845
GGACGAAAUCUUGUCUGAUTT against Atg4b | 2.59 (active)
GCCAACGCAGCAAAAGCUCTT against Rsrp1 | 0.0495
GGAGACAUGGACCAUGGCUTT against Mapt | 0.37
GGCAUUGCUGGACUUUGAATT against Mvp | -1.71
GGAUAUACAAAGGAACGCATT against Wdr20rt | -0.862
GGAGGAAUACAAAUUCAAGTT against Vamp5 | 1.37
